38 compounds from PubChem BioAssay (NCI) can be followed below.

The panel holds about 83,000 compounds, 20% with a hit somewhere; the sample as a whole holds those more often.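 Single-dose data. Exposure time 48 hours. Values below 10 considered active.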 Calls of active or inactive are those of the source.

One assay concerns SNB-75 CNS. Nature of the assay: NCI-60 one-dose screen, 48 h (100 = growth as untreated, 0 = no growth, -100 = all killed). To be noted: 10 µM unless noted.
For the compound `CC1CC(C)S(=O)(=O)C1` (stereo unspecified), the growth was 94.6% (inactive).

Take `Nc1c(Br)cc(O)c2c1C(=O)c1ccccc1C2=O`: the growth is 110% (inactive).

For `NC(CO)(CO)c1ccccc1`, the growth is 88.7% (inactive).

With `CC(C)N1CC(=O)N2CSCC2C1=O` (stereo unspecified), the growth was 99.3% (inactive).

In the case of `CCNC(=O)OCCc1c2ccccc2nc2ccccc12`, the growth was 81.3% (inactive).

Consider `CCN(CC)CCN1CNC(=S)NC1`, for which the growth was 107% (inactive).

`Oc1cc(O)c2c(c1)O[C@H](c1ccc(O)c(O)c1)[C@@H](O)C2`: the growth was 83.6% (inactive).

`CN1CCN(C(=S)S)CC1`: the growth is 105% (inactive).

As to `O=c1[nH]c(=O)c2cc(Cl)cc(Cl)c2[nH]1`, the growth was 68.2% (inactive).

With `CCOP(=O)(NC(c1ccccc1)c1ccccc1)OCC`, the growth was 88.7% (inactive).

With `Cc1ccc2nc(N)nnc2c1`, the growth was 90.5% (inactive).

As to `NC(=S)N/N=C/c1ccc(Cl)cc1`, the growth was 103% (inactive).

On to `CC(=O)C1C(=O)C(=O)N(c2ccc(Cl)c(Cl)c2)C1=O` (stereo unspecified), for which the growth is 78.3% (inactive).

As for `CN1CCCN(C(c2ccccc2)c2ccc(Cl)cc2)CC1` (stereo unspecified), the growth is 59% (inactive).

Consider `c1ccc(-c2ccc3ccccc3c2)cc1`, for which the growth was 107% (inactive).

Turning to `CCOC(=O)C(C#N)=C1CCN(C)CC1`, the growth was 102% (inactive).

Consider `Ic1cccs1`, for which the growth is 105% (inactive).

Consider `O=C(O)c1cccc(-n2ncc(Cl)c(Cl)c2=O)c1`, for which the growth was 81.1% (inactive).

For the compound `CCCCn1cnc2c(=O)[nH]cnc21`, the growth was 89.6% (inactive).

Take `CC(=O)N(C(C)=O)c1ccc(C)cc1`: the growth was 89.1% (inactive).

For `CCNCC(C)(C)O`, the growth is 79.4% (inactive).

For `COc1cc(C(=O)NC(=S)NCc2ccncc2)cc(OC)c1OC`, the growth is 92.5% (inactive).

For `CCOc1ccc(C(=O)NCC(C)C)cc1`, the growth is 81.8% (inactive).

Consider `CCOC(=O)C(=O)CC(=O)c1ccccc1`, for which the growth was 91.7% (inactive).

Turning to `C=CCOc1ccc(Cl)cc1Cl`, the growth is 90.3% (inactive).

Regarding `C#CCSc1nnnn1-c1ccccc1`, the growth was 73.2% (inactive).

For `CCOC(=O)c1c(C)[nH]c(C)c1C=O`, the growth was 94.2% (inactive).

With `C/C(Cc1ccccc1)=N\O`, the growth is 115% (inactive).

Consider `Nc1cc2ccccc2c(O)c1O`, for which the growth was 90.4% (inactive).

As to `NNC(=O)N/N=C1\C(=O)N(c2nccs2)C(=O)C(=O)C1c1nc2ccccc2s1` (stereo unspecified), the growth is 81.8% (inactive).

As for `S=c1nc(-c2ccccn2)c(-c2ccccn2)n[nH]1`, the growth was 107% (inactive).

In the case of `Nc1nc(Cl)cc(Cl)n1`, the growth is 91.4% (inactive).

As for `CC1(C)C2CCC1(C)C1(C2)OCCS1` (stereo unspecified), the growth is 78.5% (inactive).

On to `CC(C)(N)CO[C@H]1C[C@H]2CC[C@@]1(C)C2(C)C`, for which the growth is 89.3% (inactive).

As for `COC(=O)c1ccc([N+](=O)[O-])c(C)c1`, the growth is 88.4% (inactive).

For the compound `CCCCCCCCCc1ccc(OC(C)=O)cc1`, the growth is 99.4% (inactive).

On to `CC(C)=CCC[C@@H](C)[C@H]1CC[C@@]2(C)C3=C(CC[C@]12C)[C@@]1(C)CC[C@H](O)C(C)(C)[C@@H]1CC3`, for which the growth is 92.7% (inactive).

Regarding `CC(O)C(F)(F)C(F)(F)C(F)(F)F` (stereo unspecified), the growth was 103% (inactive).

Another assay has as its system SNB-19 CNS. The assay is described as above. To be noted: 10 µM unless noted.
On to `CC1CC(C)S(=O)(=O)C1` (stereo unspecified), for which the growth is 108% (inactive).

With `Nc1c(Br)cc(O)c2c1C(=O)c1ccccc1C2=O`, the growth was 95.2% (inactive).

On to `NC(CO)(CO)c1ccccc1`, for which the growth is 107% (inactive).

With `CC(C)N1CC(=O)N2CSCC2C1=O` (stereo unspecified), the growth is 121% (inactive).

For the compound `CCNC(=O)OCCc1c2ccccc2nc2ccccc12`, the growth was 111% (inactive).

Consider `CCN(CC)CCN1CNC(=S)NC1`, for which the growth was 104% (inactive).

On to `Oc1cc(O)c2c(c1)O[C@H](c1ccc(O)c(O)c1)[C@@H](O)C2`, for which the growth was 101% (inactive).

As for `CN1CCN(C(=S)S)CC1`, the growth is 103% (inactive).

For the compound `O=c1[nH]c(=O)c2cc(Cl)cc(Cl)c2[nH]1`, the growth is 95% (inactive).

As to `CCOP(=O)(NC(c1ccccc1)c1ccccc1)OCC`, the growth was 102% (inactive).

For `Cc1ccc2nc(N)nnc2c1`, the growth was 102% (inactive).

In the case of `NC(=S)N/N=C/c1ccc(Cl)cc1`, the growth was 107% (inactive).

As to `CC(=O)C1C(=O)C(=O)N(c2ccc(Cl)c(Cl)c2)C1=O` (stereo unspecified), the growth was 107% (inactive).

On to `CN1CCCN(C(c2ccccc2)c2ccc(Cl)cc2)CC1` (stereo unspecified), for which the growth was 117% (inactive).

As to `c1ccc(-c2ccc3ccccc3c2)cc1`, the growth was 100% (inactive).

`CCOC(=O)C(C#N)=C1CCN(C)CC1`: the growth is 101% (inactive).

For `Ic1cccs1`, the growth was 99.6% (inactive).

For the compound `O=C(O)c1cccc(-n2ncc(Cl)c(Cl)c2=O)c1`, the growth was 102% (inactive).

Take `CCCCn1cnc2c(=O)[nH]cnc21`: the growth was 96.9% (inactive).

`CC(=O)N(C(C)=O)c1ccc(C)cc1`: the growth is 93.8% (inactive).

Take `CCNCC(C)(C)O`: the growth is 102% (inactive).

Consider `COc1cc(C(=O)NC(=S)NCc2ccncc2)cc(OC)c1OC`, for which the growth is 106% (inactive).

On to `CCOc1ccc(C(=O)NCC(C)C)cc1`, for which the growth was 99.3% (inactive).

For the compound `CCOC(=O)C(=O)CC(=O)c1ccccc1`, the growth is 100% (inactive).

Turning to `C=CCOc1ccc(Cl)cc1Cl`, the growth was 114% (inactive).

For `C#CCSc1nnnn1-c1ccccc1`, the growth is 97.5% (inactive).

In the case of `CCOC(=O)c1c(C)[nH]c(C)c1C=O`, the growth is 97.1% (inactive).

For `C/C(Cc1ccccc1)=N\O`, the growth is 108% (inactive).

With `Nc1cc2ccccc2c(O)c1O`, the growth was 90.2% (inactive).

As to `NNC(=O)N/N=C1\C(=O)N(c2nccs2)C(=O)C(=O)C1c1nc2ccccc2s1` (stereo unspecified), the growth was 101% (inactive).

With `S=c1nc(-c2ccccn2)c(-c2ccccn2)n[nH]1`, the growth is 112% (inactive).

For `Nc1nc(Cl)cc(Cl)n1`, the growth is 113% (inactive).

As for `CC1(C)C2CCC1(C)C1(C2)OCCS1` (stereo unspecified), the growth was 88.8% (inactive).

On to `CC(C)(N)CO[C@H]1C[C@H]2CC[C@@]1(C)C2(C)C`, for which the growth is 103% (inactive).

With `COC(=O)c1ccc([N+](=O)[O-])c(C)c1`, the growth was 119% (inactive).

Consider `CCCCCCCCCc1ccc(OC(C)=O)cc1`, for which the growth is 103% (inactive).

`CC(C)=CCC[C@@H](C)[C@H]1CC[C@@]2(C)C3=C(CC[C@]12C)[C@@]1(C)CC[C@H](O)C(C)(C)[C@@H]1CC3`: the growth was 105% (inactive).

Regarding `CC(O)C(F)(F)C(F)(F)C(F)(F)F` (stereo unspecified), the growth was 112% (inactive).
